Screens deposited in PubChem by National Center for Advancing Translational Sciences (NCATS).
SMN2 splice enh – SMN2 splice variant enhancement; HEK293 SMN2-luciferase splicing reporter, luminescence, 30-36 h; Potency, µM (titrated, usually from 46.1 µM), without a hit: at the highest dose activity change, positive = activation, hits mostly activators; actives 2.8% (n = 210,000); AID 1458; further: % of control where 0% means no effect; nearly all actives have a fitted effect of over 55% in size
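HEK293 cells carry an SMN2 minigene-luciferase reporter in which exon 7 inclusion puts luciferase in frame. Cells were seeded at 2000 cells/well, attached for 10-12 hours, then exposed to compounds for 30-36 hours at 37C before ONE-Glo luminescence.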
ELG1 repair inh – blocks ELG1-dependent DNA repair in HEK293T cells. Potency, µM (titrated, usually from 46.1 µM), for the others: at the top dose activity change, negative = inhibition, hits mostly inhibitors. HEK293T ELG1-luciferase reporter, luminescence, 16 h; DNA damage induced by 5-fluorouridine. actives 2.3% (n = 330,000); further: on the % scale 0 is the no-effect control and ±100 the full control effect; nearly all actives have a fitted effect of over 55% in size
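Reporter activity after DNA damage by 5-fluorouridine is monitored. Compound-treated cells incubate 16 hr at 37 °C, then ONE-Glo is added for 30 min before luminescence reading.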
NPC1 prom act – activators of NPC1 promoter; actives 2.4% (n = 320,000); Potency, µM (highest dose often 9.22 µM), without a hit: at the top dose activation, most hits filed as activators; Huh7 NPC1 promoter luciferase reporter, 24 h; further: % of control where 0% means no effect; nearly all actives have a fitted effect of over 60% in size
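Huh7 reporter cells (NPC1 promoter driving luciferase) are dosed with compound for 24 h at 37 °C, 5% CO2; luciferase detection reagent is then added and luminescence measured after 10 min at ambient temperature.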
Rab9 prom act – activates the Rab9 promoter; actives 2.8% (n = 320,000); Potency, µM (titrated, usually from 9.22 µM), for inactives: at the top dose activation, negative = inhibition, usual class: activators; AID 485297; Huh7 Rab9 promoter-luciferase reporter, luminescence, 24 h; further: % of control where 0% means no effect; nearly all actives have a fitted effect of over 60% in size
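Huh7 reporter line, Rab9 promoter upstream of luciferase. Compound exposure 24 h at 37 °C in reduced-serum medium with 10% FBS. Read-out: luminescence.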
ELG1 genotox – inducers of genotoxicity in HEK293T ELG1-luciferase cells; HEK293T ELG1-luciferase reporter, luminescence, 16 h; Potency, µM (top dose mostly 46 µM), without a hit: at the highest dose activity change, positive = activation, most hits filed as activators; actives 1.3% (n = 330,000); further: % of control where 0% means no effect; nearly all actives have a fitted effect of over 60% in size
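Genotoxic stress is detected as increased luminescence from luciferase-tagged ELG1 in HEK293T cells, measured with ONE-Glo after a 16 hr treatment at 37 °C.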
FLuc modulator – counter-screen for miR-21 project: firefly luciferase inhibitors or activators; actives 6.9% (n = 360,000); Potency, µM (series often up to 57.5 µM), for inactives: top-dose activity change, negative = inhibition, actives largely listed as inhibitors; purified FLuc, Km substrates, luminescence inhibition; P08659;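 further: plate controls were vehicle for no effect and reference inhibitor for full effect; nearly all actives have a fitted effect of over 55% in size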
Target sequence (P08659 whole entry, looked up): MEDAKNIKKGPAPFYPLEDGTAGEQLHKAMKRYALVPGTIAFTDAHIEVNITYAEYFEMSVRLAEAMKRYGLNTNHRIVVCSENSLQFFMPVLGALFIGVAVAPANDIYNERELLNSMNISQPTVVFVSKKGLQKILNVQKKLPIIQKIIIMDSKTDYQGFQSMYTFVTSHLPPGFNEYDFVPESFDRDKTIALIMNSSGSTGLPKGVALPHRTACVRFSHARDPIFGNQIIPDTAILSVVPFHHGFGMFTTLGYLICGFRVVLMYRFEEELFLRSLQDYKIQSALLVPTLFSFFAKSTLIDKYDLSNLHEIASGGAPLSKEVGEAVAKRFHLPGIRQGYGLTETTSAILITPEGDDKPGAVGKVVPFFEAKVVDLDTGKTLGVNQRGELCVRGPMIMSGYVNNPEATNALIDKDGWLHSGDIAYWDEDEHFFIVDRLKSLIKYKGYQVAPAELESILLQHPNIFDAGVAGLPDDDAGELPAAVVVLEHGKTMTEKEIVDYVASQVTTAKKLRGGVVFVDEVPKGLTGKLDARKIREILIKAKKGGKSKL
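Purified P. pyralis luciferase, 10 nM final, with Km-level 10 uM D-luciferin and 10 uM ATP in 50 mM Tris acetate pH 7.5, 10 mM Mg acetate, 0.01% Tween-20, 0.05% BSA; 6-point qHTS titration about 60 µM downward; luminescence read.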
Active calls of the source: *. Most compounds without a hit are left out; they make up all but 9.2% or so of the library. The call rests on the fitted dose curve; in most records, active means well fitted curve in the direction sought with a large enough effect; inconclusive means small, poorly fitted or top-dose-only effect, or another doubt; inactive means no such curve, though single readings can be large; an effect the other way counts as inactive or inconclusive. Potency means the concentration at half of the fitted maximal effect.

Results for COc1ccc(CNc2nc3c(c(=O)n(C)c(=O)n3C)n2Cc2ccccc2Cl)cc1 ?
SMN2 splice enh: -3%; FLuc modulator: 1%

How did CN(C)c1ccc(C=Nc2ccc(N(C)C)cc2)cc1 do in these assays?
SMN2 splice enh: -62%; ELG1 repair inh: inconclusive; NPC1 prom act: 0%; Rab9 prom act: 20%; ELG1 genotox: inconclusive; FLuc modulator: 8.5µM*

What do the screens show for `CN1CCC(Oc2ccccc2Sc2ccc(C(F)(F)F)cc2)CC1`?
SMN2 splice enh: -59%; ELG1 repair inh: -4%; NPC1 prom act: -6%; Rab9 prom act: 0%; ELG1 genotox: 2%; FLuc modulator: 1%

Results for O=C(COc1cccc(Br)c1)N/N=C1\CCCc2ccccc21 ?
SMN2 splice enh: 10%; ELG1 repair inh: inconclusive; NPC1 prom act: 7%; Rab9 prom act: 15%; ELG1 genotox: 9%; FLuc modulator: inconclusive

What do the screens show for `CCc1cc(C(=O)COc2ccc(F)cc2)c(O)cc1O`?
ELG1 repair inh: inconclusive; NPC1 prom act: 3%; Rab9 prom act: 27%; ELG1 genotox: 12%; FLuc modulator: inconclusive

How did COc1cccc2cc(CC(=O)c3cc(C)ccc3C)c(=O)oc12 do in these assays?
ELG1 repair inh: -1%; NPC1 prom act: 25%; Rab9 prom act: 23%; ELG1 genotox: -3%; FLuc modulator: 15µM*

How did COCCCN=Cc1c(C)[nH]n(-c2ccc(Br)c(C)c2)c1=O do in these assays?
SMN2 splice enh: 2.8µM*; ELG1 repair inh: inconclusive; NPC1 prom act: 1.4µM*; Rab9 prom act: 0.5µM*; ELG1 genotox: inconclusive; FLuc modulator: 1.3µM*

What do the screens show for `COc1ccc(N(CC(=O)Nc2cccc(N(C)S(C)(=O)=O)c2)S(=O)(=O)c2ccccc2)cc1Cl`?
ELG1 repair inh: 8.2µM*; NPC1 prom act: -2%; Rab9 prom act: 0%; ELG1 genotox: -11%; FLuc modulator: -5%

How did O=C(Nc1cccc([N+](=O)[O-])c1)C1C2CCCCC21 (stereo not given) do in these assays?
ELG1 repair inh: 16%; NPC1 prom act: 2%; Rab9 prom act: 15%; ELG1 genotox: 0%; FLuc modulator: -9%

Results for C/C(=N\NC(=O)c1ccc2c(c1)OCO2)c1ccc(C(=O)O)s1 ?
ELG1 repair inh: inconclusive; NPC1 prom act: 0%; Rab9 prom act: 1%; ELG1 genotox: 2%; FLuc modulator: inconclusive

How did CS(=O)(=O)CC[C@@H](C(=O)NCCc1ccccc1)N1Cc2ccccc2C1=O do in these assays?
SMN2 splice enh: -3%; FLuc modulator: 0%

Results for O=[N+]([O-])c1ccc(-c2ncc(-c3ccc(Br)cc3)o2)cc1 ?
ELG1 repair inh: inconclusive; NPC1 prom act: inconclusive; Rab9 prom act: inconclusive; ELG1 genotox: 13%; FLuc modulator: inconclusive

How did CC(C)CCn1cnc2c(sc3nc4c(cc32)CSC(C)(C)C4)c1=O do in these assays?
SMN2 splice enh: -5%; ELG1 repair inh: inconclusive; NPC1 prom act: 1µM*; Rab9 prom act: 0.63µM*; ELG1 genotox: inconclusive; FLuc modulator: 0.6µM*

Results for O=C(Nc1ccc2c(c1)OCCO2)c1cccc(S(=O)(=O)N2CCCCC2)c1 ?
SMN2 splice enh: -10%; ELG1 repair inh: 5%; NPC1 prom act: -2%; Rab9 prom act: -6%; ELG1 genotox: 9%; FLuc modulator: inconclusive

What do the screens show for `CC(C)c1ccc(-c2cc(C(=O)N3CCOCC3)c3cc(Br)ccc3n2)cc1`?
ELG1 repair inh: inconclusive; NPC1 prom act: 3%; Rab9 prom act: 21%; ELG1 genotox: -9%; FLuc modulator: 9.5µM*

How did C=CCOC(=O)COc1ccc2c(C)c(CC)c(=O)oc2c1 do in these assays?
SMN2 splice enh: 29%; ELG1 repair inh: -6%; NPC1 prom act: 5%; Rab9 prom act: -3%; ELG1 genotox: -1%; FLuc modulator: 12µM*

Results for C=CCn1c(COc2cccc(C)c2C)nnc1SCC(=O)N1CCN(c2ccccc2)CC1 ?
SMN2 splice enh: -51%; ELG1 repair inh: 21µM*; NPC1 prom act: 3%; Rab9 prom act: -6%; ELG1 genotox: -2%; FLuc modulator: -6%
